Laboratory results reported in PubChem BioAssay AID1259240 (Keith Lab, Institute of Cancer Science, University of …, 2017).
Active and inactive are the calls of the source. Cut-off read from the data, not from the text of the source: active = fold change mostly below about -2 (no sharp cut-off); inactive = mostly above about -1.8.

Assay: TERT promoter activity modulators, primary screen, cell-based, luciferase reporter, human (AID 1259240)
Conditions: A2780 TERT promoter luciferase reporter, 16 h; at 20 µM, fold versus average of vehicle-only wells

Fold change, inactive:
CCOC(=O)N1CCC(Nc2c(NC3CCCCC3C)c(=O)c2=O)CC1 (stereo unspecified) -1.05, CCOC(=O)C1=C(CS(=O)(=O)c2ccccc2)NC(=O)NC1c1cccc(Br)c1 (stereo unspecified) 1.6, Fc1ccc(Nc2nnc(Cc3ccncc3)c3ccccc23)cc1 -1.37, CCNC(=O)CC1C(=O)N(c2ccc(F)cc2)C(=O)N1CCC(C)C (stereo unspecified) 1.24, CC1=NN(c2nc3ccccc3nc2-n2nc(C)cc2C)C(=O)C1 -1.08, COCCNC(=O)CCSc1nc(-c2ccc3c(c2)OCO3)cc(C(F)(F)F)n1 -1.36, Cc1ccn2cc(-c3cccc(S(=O)(=O)N4CC(C)OC(C)C4)c3)nc2c1 (stereo unspecified) -1.09, CCS(=O)(=O)N1CCN(Cc2c[nH]c3ccccc23)CC1 -1.08, FC(F)(F)c1cccc(N2CCN(c3ccc4nncn4n3)CC2)c1 -1.15, CCN1C(=O)N(CC)C2C1N(C(C)=O)C(=O)N2C(C)=O (stereo unspecified) -1.76, O=C(CSc1nncc2ccccc12)Nc1ccccc1 1.07, CN(CC(=O)Nc1ccc2c(c1)OCO2)S(=O)(=O)c1ccc2c(c1)c(=O)n(C)c(=O)n2C -1.32, O=C(CN1C(=O)COc2ccc(S(=O)(=O)N3CCCC3)cc21)NCCCN1CCOCC1 -1.17, CCCCN(C)C(=O)Cn1ncc2c3ccccc3n(C)c2c1=O 1.16

outcome, inactive:
COc1ccc(-c2nc(CSc3nc4c(c(=O)[nH]3)CCC4)c(C)o2)cc1, Cc1cc2[nH]c(=O)c(CCO)c(C)n2n1
